Consider 24 molecules from PubChem BioAssay.

Unmarked numbers belong to inactive results.

This assay is described as follows: growth effects on S. cerevisiae YJM789 – YJM789 clinical isolate, OD600, 24 h, basal, primary screen (AID 1089).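 Further: growth of clinical yeast isolate S. cerevisiae YJM 789 seeded 1000 cells per well; test concentration not given here.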 Particulars: higher = more signal, called active from +8 up or from −8 down.
Turning to `[N-]=[N+]=Nc1ccccc1[C@@H]1OC(c2ccc(OCCCO)cc2)=N[C@]1(Cc1ccccc1)C(=O)NCC(O)CO` (some centres undefined), the z-score is -0.281. For `COc1ccc([Si](C)(C)[C@@H]2[C@@H](CCn3cc([C@H](O)c4ccccc4)nn3)O[C@]3(C(=O)N(Cc4ccc(N5CCC5=O)cc4)c4ccccc43)[C@H]2C)cc1` the value was 0.297; for `C=CCC(OC(C)=O)[C@@H]1[C@@H](N(Cc2ccc(-c3cccc(C(F)(F)F)c3)o2)C(=O)c2ccc(C)cc2)c2cc(OCCCO)ccc2N1C(=O)c1ccc2ccccc2c1` (some centres undefined), 0.488. As to `C=CCC(OC(C)=O)[C@@H]1[C@@H](N(Cc2cccc3ccccc23)C(=O)Cc2ccc(F)cc2)c2cc(OCCCO)ccc2N1C(=O)c1ccc2ccccc2n1` (some centres undefined), the z-score was -0.145. For `C[C@H]1NC(=O)[C@@]23C(=O)N[C@@H](Cc4ccccc4)C2[C@H](C)[C@@]2(C)O[C@H]2C3/C=C/C/C=C\CNC(=O)[C@H](Cc2ccccc2)NC1=O` (some centres undefined), the z-score was 0.907.

Consider `CCCCCCCCCCC(O)C1C=CC2C(=O)N(C)C(=O)C2N1Nc1ccc([N+](=O)[O-])cc1[N+](=O)[O-]` (centres undefined), for which the z-score is 0.766. The value for `NCCCCCCNC(=O)[C@@H]1C[C@@H]2C(=O)N[C@@H](CCCCN)C(=O)N2[C@@H]1c1cccc(OCCO)c1` was 0.825; that for `N#Cc1ccc(C(O)C2C=CC3C(=O)N(c4ccccc4)C(=O)C3N2Nc2ccccc2)cc1` (centres undefined) was 0.953. As for `CC1=C([C@H](O)CCc2ccccc2)[C@H](CO)[C@@H]2C(=O)N(C)C(=O)[C@@H]2C1`, the z-score was 0.618.

Turning to `CCOC(=O)C1=CC[C@@H](c2cccc(Cl)c2)N(S(=O)(=O)c2ccc(C)cc2)C1`, the z-score was -1.89. The value for `COCCOC(=O)N1C(=O)[C@@]2(c3cc(C#Cc4ccc(OC)cc4)ccc31)[C@H](C(=O)Nc1nc3ccccc3s1)[C@H]1C(=O)O[C@H](c3ccccc3)[C@H](c3ccccc3)N1[C@@H]2c1ccc(O)cc1` was 0.903; that for `COc1ccc(C#Cc2ccc3c(c2)[C@]2(C(=O)N3)[C@H](c3ccc(O)cc3)N3[C@H](c4ccccc4)[C@H](c4ccccc4)OC(=O)[C@H]3[C@@H]2C(=O)O)cc1` was 1.11; that for `CC(C)C[C@@H]1NC(=O)[C@@H]2C[C@H](C(=O)NCCCCCN)[C@H](c3ccc(O)cc3)N2C1=O` was 0.563.

As to `CN1C(=O)C2C=CC(C(O)c3ccc(F)cc3)N(Nc3ccccc3)C2C1=O` (centres undefined), the z-score is 0.397. The value for `CCC[C@@H]1C[C@@]1(CCC)[C@@H](NC(=O)OCc1ccccc1)c1ccc(-c2ccccc2)cc1` was -0.979; that for `COc1ccc(NC(=O)O[C@H]2[C@H](OC(=O)Nc3ccccc3)[C@H](OC(=O)Nc3ccccc3)[C@@H](OC)O[C@@H]2CO)cc1` was 0.855. For `CC(C)[Si](C#C[Si](C(C)C)(C(C)C)C(C)C)(O[C@H](C)c1cn([C@H](CO)Cc2ccccc2)nn1)C(C)C` the value was -0.653; for `[N-]=[N+]=NCc1ccccc1[C@@H]1OC(c2ccc(OCCCO)cc2)=N[C@]1(CCS(=O)(=O)c1ccccc1)C(=O)NCC(O)CO` (some centres undefined), -1.69; for `CCC(CC)C(O)C1C=CC2C(=O)N(c3ccccc3)C(=O)C2N1Nc1ccc(C(C)C)cc1` (centres undefined), 0.727. For `C=C(C)C1CCC(C(O)C2C=CC3C(=O)N(C)C(=O)C3N2N2CCCCC2)CC1` (centres undefined) the value was 1.26. Turning to `O=C1NC(=O)C2C1C=CC(C(O)c1cccc3ccccc13)N2Nc1ccc(Cl)cc1Cl` (centres undefined), the z-score is -1.94. For `C=CCOC(=O)[C@H]1[C@@H]2C(=O)O[C@@H](c3ccccc3)[C@@H](c3ccccc3)N2[C@@H](c2ccc(OCCOC(=O)[C@@H]3C[C@@H]4C(=O)N[C@@H](CCCCN(C)C)C(=O)N4[C@@H]3c3ccc(O)cc3)cc2)[C@]12C(=O)Nc1ccccc12` the value was 0.693; for `CCOC(=O)C1=CC[C@@H](c2ccccc2C(F)(F)F)N(S(=O)(=O)c2ccc(C)cc2)[C@H]1c1ccc(C#N)cc1`, -0.242; for `CCCNC(=O)[C@@H]1c2ccccc2C(=O)N(C(C)C)[C@H]1c1ccc(CO)cc1`, 0.853.
